# Assay results: PubChem BioAssay AID720517 (National Center for Advancing Translational Sciences (NCATS), 2013)
# Inconclusive results are not listed. Calls of active or inactive are those of the source. Calls follow the shape of the dose curve; as a rule, active = well fitted activation curve with a large enough effect; inconclusive = small, poorly fitted or top-dose-only effect; inactive = flat fitted curve, though single readings scatter.
# Test: qHTS for Inhibitors of Cell Surface uPA Generation: FP59 Counterscreen for Cherry-picked Compounds; as to activity (protection from FP59): 0% is about no effect
# Details: FP59 anthrax toxin cytotoxicity counterscreen, cells; series mostly up to 115 µM; activity (protection from FP59): at the top concentration
# Potency is read from the fitted curve at half-maximal effect.
Structure (SMILES),activity (protection from FP59),Potency
OC(COc1ccc(Br)cc1)CN1CCN(c2ccccc2)CC1 (centres undefined),-1.32% (inactive),
O=C(NC1CCCC1)c1nc2c(nnn2Cc2ccccc2Cl)c(=O)[nH]1,-0.974% (inactive),
O=C1c2ccccc2[C@@H]2C[C@H](NC34CC5CC(CC(C5)C3)C4)[C@@H](O)CCN12,-1.36% (inactive),
C=CC(=O)N1C/C(=C/c2ccccc2)C(=O)/C(=C\c2ccccc2)C1,,13.1 µM (active)
CCOC(=O)C1CCCN(CC(=O)Nc2ccc(C(=O)Nc3ccccc3OC)cc2)C1 (centres undefined),0.429% (inactive),
COc1ccc(C(=O)CC(=O)C(=O)Nc2ccccc2)cc1,-1.24% (inactive),
CCOC(=O)N1CCc2c(sc3nc4n(c(=O)c23)N=C(C)CS4)C1,-1.34% (inactive),
Oc1c(N=NC(=S)Nc2ccccc2F)c2ccccc2n1Cc1ccccc1Cl,-0.572% (inactive),
CN(CCCNC(=O)Cn1cccc1C(=O)c1ccccc1)C1CCCCC1,-1.16% (inactive),
O=C(CSc1ccc(Cl)cc1)Nc1ccc(C2SCCS2)cc1,-1% (inactive),
COc1ccc(C[C@@H]2OC3(C=CC(=O)C=C3)O[C@H]2Cc2ccc(OC)cc2)cc1,-1.61% (inactive),
C[C@@H](NC(=O)c1nc[nH]c1C(=O)NCc1ccc(CNC(=O)OC(C)(C)C)cc1)c1ccccc1,,58.5 µM (active)
Cc1cc(N2C(=O)C(O)=C(C(=O)c3ccco3)C2c2ccc(Cl)cc2)no1 (centres undefined),-0.808% (inactive),
COc1ccc(C(=O)NCCCN2CCOCC2)cc1,-1.15% (inactive),
CC1(NC(=O)CSc2nnc(-c3c[nH]c4ccccc34)n2C2CC2)CCS(=O)(=O)C1 (centres undefined),0.18% (inactive),
COC(/C=C/Nc1ccc(Cl)cc1)=C(C#N)C#N,-1.39% (inactive),
CCOC(=O)CN1C(=O)N[C@@H](c2ccco2)C(C(=O)OC)=C1C,3.64% (inactive),
Cc1ccc(S(=O)(=O)N2CCOCC2)cc1C(=O)OC1CCOC1=O (centres undefined),-1.41% (inactive),
COc1ccc(NC(=O)c2nn(C)c3c2CS(=O)(=O)c2ccccc2-3)cc1,-1.36% (inactive),
CN(C)S(=O)(=O)c1ccc(NC(=O)COC(=O)CC2CC3CCC2C3)cc1 (centres undefined),-1.38% (inactive),

Structure (SMILES),activity (protection from FP59),Potency
O=C(Cn1cnc2c(OCc3ccccc3)ncnc21)NCCCN1CCCC1=O,-1.32% (inactive),
CC(OC(=O)c1cccc(-n2cnnn2)c1)C(=O)Nc1ccc(F)c(F)c1F (centres undefined),-1.35% (inactive),
COc1ccccc1NC(=O)COc1ccc(C(=O)NCc2ccccc2)cc1OC,0.667% (inactive),
COc1ccc(S(=O)(=O)N2CCN(Cc3ccccc3)CC2)c(C)c1,-0.699% (inactive),
COc1ccc(Cc2nnc(Nc3ccc(C)cc3)o2)cc1OC,-1.17% (inactive),
Cc1ccccc1NC(=O)N1CCN(c2ncccn2)CC1,-1.2% (inactive),
CN(Cc1ccc(C(C)(C)C)cc1)C(=O)Cc1ccc(S(=O)(=O)N2CCOCC2)s1,5.97% (inactive),
Cc1cc(-c2ccccc2)nc(N/N=C/c2ccc(N(C)C)cc2)n1,-1.45% (inactive),
COC(=O)CNC(=O)COC(=O)/C=C/c1ccccc1[N+](=O)[O-],-1.46% (inactive),
O=C(O)CNS(=O)(=O)c1ccc2c(c1)Cc1cc(S(=O)(=O)NCC(=O)O)ccc1-2,-1.23% (inactive),
NC(=O)C1CCN(C(=O)c2cccc3ccccc23)CC1,-1.24% (inactive),
C=CCn1c(SCCN2C(=O)c3ccccc3C2=O)nc2scc(-c3ccc(F)cc3)c2c1=O,-1.32% (inactive),
COC(C[C@H](O)[C@H](C)[C@@H](O)COCc1ccccc1)OC,-1.17% (inactive),
COc1cc(N/C(N)=N/c2nc(C)cc(C)n2)cc(OC)c1,-1.6% (inactive),
CC1(C)Oc2ccc3ccc(=O)oc3c2[C@@H](O)[C@H]1O,-1.51% (inactive),
CCOc1cc(C)c(S(=O)(=O)N2CCCCC2)cc1C,-0.954% (inactive),
Cc1cccc(CNc2ccc(C(CC(N)=O)NC(=O)c3cccc(Br)c3)cc2[N+](=O)[O-])c1 (centres undefined),-1.01% (inactive),
O=C(O)CSc1nnc(COc2ccccc2)n1-c1ccccc1,-1.31% (inactive),
CC(C)N1CCc2c(sc(NC(=O)Cc3ccccc3)c2C(N)=O)C1,-1.41% (inactive),
